Measured values as given in PubChem BioAssay AID1159580 (chemical genetic matrix, 2015).
Among all 5,500 compounds or so, about 2,000 (36%) were called active. Not shown: some 18% with an inconclusive outcome. Some of the results follow. A number with no mark means an inactive call. Rule as the data show it: active = normalized growth mostly below about 0.91 (no sharp cut-off); inconclusive = no clear call, values can overlap the other calls; inactive = mostly above about 0.92.

Test: chemical genetic growth profiling, strain panel (AID 1159580);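 also: tested at 20 µM; growth read once vehicle control cultures reached saturation at 30 °C; 1 = growth at the plate median or of vehicle wells; lower values mean less growth of the strain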
Conditions: S. cerevisiae deletion strains, growth OD

With `CC(C)=CCCC(C)[C@@H]1CC[C@]2(C)C3=C(CC[C@@]12C)C1(C)CC[C@H](O)C(C)(C)C1CC3` (some centres undefined) the normalized growth (locus YJL187C, strain SWE1 (second series), active compounds read low) was 0.995, the normalized growth (locus YJL187C, strain SWE1, active compounds read low) was 1.06 and the normalized growth (locus YJR066W, strain TOR1, active compounds read low) was 0.866. The normalized growth (locus YKL009W, strain mrt4, active compounds read low) was 0.775 (active), the normalized growth (locus YKL068W, active compounds read low) was 1.04 and the normalized growth (locus YKL085W, strain MDH1 (second series), active compounds read low) was 1.03. The normalized growth (locus YKL085W, strain MDH1, active compounds read low) was 1.03, the normalized growth (locus YKL160W, strain elf1, active compounds read low) was 1.03 and the normalized growth (locus YKR001C, strain vps1, active compounds read low) was 0.979. For the same compound, the normalized growth (locus YKR026C, strain gcn3, active compounds read low) was 1.09 [resistant] (active), the normalized growth (locus YKR091W, strain srl3, active compounds read low) was 1.1 [resistant] (active) and the normalized growth (locus YLL001W, strain dnm1, active compounds read low) was 1.07. The normalized growth (locus YLL026W, active compounds read low) was 1.07 [resistant] (active), the normalized growth (locus YLL041C, strain sdh2, active compounds read low) was 1.06 and the normalized growth (locus YLR027C, strain aat2, active compounds read low) was 1.07. For the same compound, the normalized growth (locus YLR039C, strain RIC1, active compounds read low) was 1.24, the normalized growth (locus YLR058C, strain SHM2, active compounds read low) was 0.996 and the normalized growth (locus YLR102C, strain apc9, active compounds read low) was 1.05. For the same compound, the normalized growth (locus YLR113W, strain HOG1, active compounds read low) was 0.866, the normalized growth (locus YLR221C, strain rsa3, active compounds read low) was 1.06 and the normalized growth (locus YLR258W, strain gsy2, active compounds read low) was 1.07. The normalized growth (locus YLR262C, strain YPT6 (second series), active compounds read low) was 0.822 (active), the normalized growth (locus YLR268W, strain sec22, active compounds read low) was 0.973 and the normalized growth (locus YLR320W, strain mms22, active compounds read low) was 1.05. For the same compound, the normalized growth (locus YLR330W, strain CHS5, active compounds read low) was 1.06, the normalized growth (locus YLR342W, strain FKS1, active compounds read low) was 1.05 and the normalized growth (locus YLR357W, strain rsc2, active compounds read low) was 1.13. It also gave a normalized growth (locus YLR370C, strain arc18, active compounds read low) of 1.07, a normalized growth (locus YLR371W, strain rom2, active compounds read low) of 1.06 and a normalized growth (locus YLR384C, strain iki3, active compounds read low) of 1.07. It also gave a normalized growth (locus YLR418C, strain cdc73, active compounds read low) of 1.15, a normalized growth (locus YML016C, strain PPZ1, active compounds read low) of 1.06 and a normalized growth (locus YML032C, strain rad52, active compounds read low) of 0.946. For the same compound, the normalized growth (locus YML120C, strain ndi1, active compounds read low) was 1.03, the normalized growth (locus YML124C, strain tub3, active compounds read low) was 1.06 and the normalized growth (locus YMR058W, strain fet3, active compounds read low) was 1. The normalized growth (locus YMR078C, strain ctf18, active compounds read low) was 1.08, the normalized growth (locus YMR125W, strain sto1, active compounds read low) was 1.07 and the normalized growth (locus YMR129W, active compounds read low) was 1.06. It also gave a normalized growth (locus YMR205C, strain PFK2, active compounds read low) of 1.04, a normalized growth (locus YMR223W, strain ubp8, active compounds read low) of 0.971 and a normalized growth (locus YMR231W, strain pep5, active compounds read low) of 1.04. The normalized growth (locus YMR307W, strain GAS1, active compounds read low) was 1.42 [resistant] (active), the normalized growth (locus YNL067W, strain RPL9B, active compounds read low) was 1.02 and the normalized growth (locus YNL071W, strain lat1, active compounds read low) was 1.04. It also gave a normalized growth (locus YNL128W, strain TEP1, active compounds read low) of 0.996, a normalized growth (locus YNL183C, strain NPR1, active compounds read low) of 0.846 and a normalized growth (locus YNL209W, strain ssb2, active compounds read low) of 1.06. The normalized growth (locus YNL233W, strain BNI4, active compounds read low) was 1.13 [resistant] (active), the normalized growth (locus YNL248C, strain rpa49, active compounds read low) was 1.01 and the normalized growth (locus YNL250W, strain rad50, active compounds read low) was 0.996. It also gave a normalized growth (locus YNL271C, strain bni1, active compounds read low) of 1.01, a normalized growth (locus YNL298W, strain CLA4, active compounds read low) of 0.917 and a normalized growth (locus YNL307C, strain MCK1, active compounds read low) of 1.03. The normalized growth (locus YNL322C, strain KRE1 (second series), active compounds read low) was 1.08, the normalized growth (locus YNR049C, strain mso1, active compounds read low) was 1.08 and the normalized growth (locus YNR052C, strain pop2, active compounds read low) was 0.968. For the same compound, the normalized growth (locus YOL012C, strain htz1) was 1.41, the normalized growth (locus YOL147C, strain pex11, active compounds read low) was 1.1 [resistant] (active) and the normalized growth (locus YOR001W, strain rrp6, active compounds read low) was 1.02. For the same compound, the normalized growth (locus YOR061W, strain CKA2, active compounds read low) was 0.994, the normalized growth (locus YOR069W, strain VPS5, active compounds read low) was 1.05 and the normalized growth (locus YOR070C, strain gyp1, active compounds read low) was 1.05. The normalized growth (locus YOR080W, strain dia2, active compounds read low) was 1.09 [resistant] (active), the normalized growth (locus YOR083W, strain WHI5, active compounds read low) was 0.994 and the normalized growth (locus YOR106W, strain vam3, active compounds read low) was 0.939. The normalized growth (locus YOR136W, strain idh2, active compounds read low) was 1.02, the normalized growth (locus YOR144C, strain elg1, active compounds read low) was 1.02 and the normalized growth (locus YOR184W, strain ser1, active compounds read low) was 0.85 (active). For the same compound, the normalized growth (locus YOR231W, strain MKK1, active compounds read low) was 0.874, the normalized growth (locus YOR265W, strain rbl2, active compounds read low) was 1.07 [resistant] (active) and the normalized growth (locus YOR270C, strain vph1, active compounds read low) was 0.839. For the same compound, the normalized growth (locus YOR290C, strain snf2, active compounds read low) was 0.992, the normalized growth (locus YOR316C, strain cot1, active compounds read low) was 1.06 and the normalized growth (locus YPL051W, strain arl3, active compounds read low) was 1.02. For the same compound, the normalized growth (locus YPL078C, strain atp4, active compounds read low) was 1.02, the normalized growth (locus YPL106C, strain sse1, active compounds read low) was 1.26 [resistant] (active) and the normalized growth (locus YPL240C, strain hsp82, active compounds read low) was 1.05. For the same compound, the normalized growth (locus YPL256C, strain CLN2, active compounds read low) was 0.994, the normalized growth (locus YPR119W, strain clb2, active compounds read low) was 1.07 and the normalized growth (locus YPR141C, strain kar3, active compounds read low) was 1.05. The normalized growth (locus YPR163C, strain tif3, active compounds read low) was 0.975, the normalized growth (locus YPR167C, strain met16, active compounds read low) was 1.03 and the normalized growth (strain wtn01, active compounds read low) was 0.949.
